Results with a measured potency or affinity are listed apart. Active and inactive are the calls of the source.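 Rule for the calls: active = falling luciferase signal whose fitted half-maximal concentration is at most twice the top tested dose; inconclusive = flat inhibition between 30 and 70% or a poor curve fit; inactive = the rest.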
assay: off-target signal loss in HeLa-CEM21 co-culture – HeLa F-luc CTL cells, cherry-picked, counter-screen for HIV-1 Env fusion inhibitor project, dose response (AID 652040); conditions: HeLa-F-luc CTL cells with CEM21, firefly luciferase counterscreen; series mostly up to 35 µM;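 note: more negative values mean stronger loss of luciferase signal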

SMILES | outcome
COc1ccc(/C=C/c2nc(S(=O)(=O)c3ccccc3)c(NCCCN(C)C)o2)cc1OC | inactive
CCCCOc1ccc(S(=O)(=O)Nc2cccnc2)cc1 | inactive
CCN(c1nc(N)c(C(=O)N=C(N)N)nc1Cl)C(C)C | inactive
Cc1cccc(N2CCN(C(=O)CCCSc3nc4ccccc4[nH]3)CC2)c1C | inactive
COc1ccc(-c2cc(C3CCN(c4cc(Cl)nc(N)n4)CC3)[nH]n2)cc1 | inactive
COc1ccccc1N/C(N)=N/c1nc(CSc2ccc(C)cc2)cc(=O)[nH]1 | inactive
CCCCCn1c(C(C)NC(=O)CCC)nc2ccccc21 (centres undefined) | inactive
COc1ccc(NC(=O)C2(C)CCN2Cc2ccccc2OC(F)F)cc1OC (centres undefined) | inactive
CC(C)(C)OC(=O)N1CCc2onc(-c3ccc(Br)cc3)c2C1=O | inactive
Fc1ccc(-n2nnnc2-c2cnc(-c3cccs3)nc2C(F)(F)F)cc1 | inactive
CCOC(=O)[C@@H]1[C@H]2COc3cc(OC)ccc3[C@H]2N2C(=O)N(c3cccc(F)c3)C(=O)[C@@]12C | inactive
CCc1ccc(C(=O)CN2C(=O)NC(C)(c3ccc(C)cc3)C2=O)cc1 (centres undefined) | inactive
Nc1ccc(S(=O)(=O)c2ccc(N3CCOCC3)c(N)c2)cc1 | inactive
Cc1nc2ccc(NC(=O)c3ccc(Cl)c(S(=O)(=O)N(C)c4ccccc4)c3)cc2s1 | inactive
Nc1nonc1C(=O)NCCNCc1c(OCc2ccccc2F)ccc2ccccc12 | inactive
O=C(Nc1ccncc1)c1ccc(Cl)c(S(=O)(=O)N2CCc3ccccc32)c1 | inactive
CCOc1ccc(C(=O)C2CCN(CC(=O)Nc3ccccc3N3CCOCC3)CC2)cc1 | inactive
O=C1COc2ccc(-c3csc(=Nc4ccc(OC(F)F)cc4)n3CC3CCCO3)cc2N1 (centres undefined) | inactive
O=C(COC(=O)c1ncc(Cl)c(Cl)c1Cl)NCc1cccs1 | inactive
Cc1ccccc1S(=O)(=O)NC(=O)C1(C)CCN1C(=O)CCc1ccc(Cl)cc1Cl (centres undefined) | inactive

SMILES | outcome
O=c1c2ccccc2nnn1CSc1nnc(COc2ccc(Cl)cc2)n1Cc1ccco1 | inactive
CCOC(=O)CN1CCCc2nc(C)c(C)cc21 | inactive
CSc1ccc(CN(C)C(=O)c2cccc(S(=O)(=O)N3CCN(Cc4ccccc4)CC3)c2)cc1 | inactive
N#Cc1ccc(CSc2nnc(COc3ccccc3)n2-c2ccccc2)cc1 | inactive
C[C@H](CO)N1C[C@H](C)[C@@H](CN(C)C(=O)NC2CCCCC2)Oc2c(cccc2N(C)C)C1=O | inactive
CC(=O)OC1c2ccccc2C(=O)N1c1ccccc1C (centres undefined) | inactive
O=S(=O)(NCCc1csc(-c2cccnc2)n1)c1ccc(Cl)s1 | inactive
COc1ccc(NC(=O)CN2CCC(C(N)=O)(N3CCCCC3)CC2)cc1 | inactive
CC(Cl)=CCn1c(NCCc2ccccc2)nc2c1c(=O)n(C)c(=O)n2C | inactive
CCc1cc2c(NCc3ccco3)ncnc2s1 | inactive
CCCCS(=O)(=O)N1CCN(C(=O)C(=O)c2cccc(C(F)(F)F)c2)CC1 | inactive
Cc1ccc(NS(=O)(=O)c2cc(C(=O)N(C)C3CCN(C)CC3)ccc2Cl)cc1Cl | inactive
COc1cc(-c2cc(OC)c(O)c(OC)c2)cc(OC)c1O | inactive
CCN(CC)CCN(C(=O)c1cc(Cl)sc1Cl)c1nc2cc3c(cc2s1)OCO3 | inactive
O=C(c1cc(COc2cccc(C(F)(F)F)c2)on1)N1CCC(c2ccncc2)CC1 | inactive
CN(C(=O)c1cccc(NC(=O)Cc2cccc(NC(=O)C3CCCN(C(=O)C4CCC4)C3)c2)c1)C1CCC1 (centres undefined) | inactive
CC(C)(C)c1ccc(-c2noc(CCC(=O)NCC3CCCO3)n2)cc1 (centres undefined) | inactive
c1ccc(CSc2nnc([C@@H]3CCCN3)o2)cc1 | inactive
Nc1c(S(=O)(=O)c2ccccc2)cnc2c(-c3ccc(F)cc3)cnn12 | inactive

Source: PubChem BioAssay AID652040 (Broad Institute, 2013)
